Hits are enriched below; roughly 3.3% of the tested compounds scored in any of these assays.
PI4K2A inh = qHTS for small molecular inhibitors of PI4K2A; AID 1346378, 2018; purified PI4K2A, ADP-Glo luminescence, 1 h; active compounds read low; 420,000 tested, 0.13% active; Phosphatidylinositol 4-kinase type 2-alpha (Homo sapiens), Q9BTU6; activity change, negative = inhibition, % at 76.9 µM; in the data active = activity change below about -50%; inconclusive = mostly about -30% to -49%;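 note: -100% = wells without enzyme as full effect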
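ADP-Glo luminescence measured ADP generated by PI4K2A enzyme (4 ug/mL before mixing) with 1.2 mM PI substrate (pre-mix) and 300 microM ATP (pre-mix). Tris pH7.5 buffer with MgCl2, Triton X-100; 1 h reaction at ambient temperature.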
D3 ag = qHTS of D3 Dopamine Receptor Agonist: qHTS | 410,000 tested, 0.58% active | max activation, % | D3R DiscoveRx beta-arrestin cells, luminescence, 90 min | D(3) dopamine receptor (Homo sapiens), P35462 | AID 652048, 2013; in the data active = max activation above about 30%; note: 0% is about no effect
Target sequence (P35462 whole entry, looked up): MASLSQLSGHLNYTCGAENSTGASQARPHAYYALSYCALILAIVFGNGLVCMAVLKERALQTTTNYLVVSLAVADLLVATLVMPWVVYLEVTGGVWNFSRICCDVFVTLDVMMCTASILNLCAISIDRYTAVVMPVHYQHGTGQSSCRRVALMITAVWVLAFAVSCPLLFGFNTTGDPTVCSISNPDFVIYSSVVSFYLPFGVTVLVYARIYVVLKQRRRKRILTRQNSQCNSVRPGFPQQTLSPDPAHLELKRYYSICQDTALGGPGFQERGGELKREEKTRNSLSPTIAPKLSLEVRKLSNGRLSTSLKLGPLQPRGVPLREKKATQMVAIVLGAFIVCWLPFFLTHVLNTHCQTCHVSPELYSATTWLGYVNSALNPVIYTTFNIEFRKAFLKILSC
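Agonist mode: compounds and dopamine controls were applied to plated cells for 90 min at 37 degrees C after an overnight attachment at 1500 cells/well. Luminescent read-out followed 30 - 60 minutes at room temperature with DiscoveRx detection reagent.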
PI5P4K alpha inh = qHTS for Inhibitors of phosphatidylinositol 5-phosphate 4-kinase (PI5P4K). PI5P4Kalpha enzyme, ADP-Glo luminescence, 60 min; active compounds read low. 330,000 tested, 1.2% active. Phosphatidylinositol 5-phosphate 4-kinase type-2 alpha (Homo sapiens), P48426. max response, %; active = max response of -50% or lower; inconclusive = between -30% and -50%; inactive = -30% or higher; note: value at the top dose of about 77 µM; % is set by controls: 0 for no effect and ±100 for the full control effect
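ADP-Glo luminescence end-point read after a 60 min room-temperature kinase reaction of PI5P4Kalpha plus substrate, initiated with ATP at 5 microM final. Buffer: 0.038 M HEPES pH 7.4, EGTA, 0.1% CHAPS, 5% DMSO.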
LDHA block = qHTS assay for inhibitors of human lactate dehydrogenase. L-lactate dehydrogenase A chain (Homo sapiens), P00338. purified LDHA, NADH/diaphorase-resazurin fluorescence; active compounds read low. activity change, % (values are at about 110 or 230 µM). 480,000 tested, 0.15% active; in the data active = activity change below about -30%; inconclusive = mostly about -25% to -30%;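 note: plate controls were DMSO wells for no effect and wells without enzyme for full effect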
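Human LDH5 at 2 nM final in Tris HCl pH 7.4 with 0.06 mM NADH and 0.2 mM pyruvate, reacted 5 minutes at room temperature. Remaining NADH coupled via diaphorase/resazurin; resorufin fluorescence read at 0 and 20 minutes, normalized to enzyme-free and DMSO wells.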
DRD3 antagonist = qHTS of D3 Dopamine Receptor Antagonist: qHTS | max response, negative = inhibition, % | D3R cells, DiscoveRx beta-arrestin luminescence, antagonist mode; active compounds read low | 360,000 tested, 2.5% active; in the data active = max response below about -50%; inconclusive = no clear call, values can overlap the other calls; note: % is set by controls: 0 for no effect and ±100 for the full control effect
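Cells plated overnight at 1500 cells/well, then exposed to library compounds with dopamine controls for 90 minutes at 37 degrees C. DiscoveRx reagent added for 30–60 minutes at room temperature; luminescence read, quantitative HTS format.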
* marks the source's active call; other numbers are inactive results; ? = inconclusive; · = no result given.

SMILES	PI4K2A inh	D3 ag	PI5P4K alpha inh	LDHA block	DRD3 antagonist
O=C(Oc1csc(=S)n1C(=O)c1ccccc1)c1ccccc1	2	-14	-75*	-13	-3
O=C1CCC[C@H]2C[C@H](NCc3ccccc3Cl)CC[C@]23CCCN13	-1	·	·	·	·
Oc1c(Cl)cc(Cl)cc1C=Nc1ccc(N2CCOCC2)cc1	0	-4	3	10	?
O=C(Cc1ccc(S(=O)(=O)N2CCCCC2)cc1)NC1CC1	·	·	·	2	·
Cc1ccc(C)c(OCC(=O)N2CCc3ccccc3C2)c1	-1	-4	-2	-2	0
COc1ccccc1N1CCN(Cc2ccc(-c3ccccc3[N+](=O)[O-])o2)CC1	6	-16	-2	5	-86*
C=CCn1c(SCc2c(C)noc2C)nc2cc(C(=O)O)ccc2c1=O	-3	36*	·	-1	8
CC(C)C[C@H](NC(=O)COc1ccc2nc3n(c(=O)c2c1)CCCCC3)C(=O)O	·	·	·	3	·
Cc1sc2nc(SCc3ccc(C(=O)O)cc3)n(Cc3ccco3)c(=O)c2c1C	-3	84*	0	-6	146
O=C(NC1CCCC1)C1c2ccccc2OCC(=O)N1Cc1ccccn1 (stereo not given)	-1	-16	2	1	-58*
O=C(NC1CCN(Cc2ccccc2)CC1)c1cccc(NS(=O)(=O)c2ccc(Br)cc2)c1	-8	-27	0	0	-109*
Cc1csc(SCC(=O)NC2CCS(=O)(=O)C2)n1 (stereo not given)	7	30*	3	-6	-6
Cc1ccc(-c2cc(C(=O)N3CCNC(=O)C3)c3ccccc3n2)cc1	·	·	·	-8	·
Clc1ccc(OCCCCN2CCc3ccccc3C2)cc1	0	-9	12	-2	-114*
Cc1cc(NS(=O)(=O)c2ccc(NC(=O)Nc3cccc(Cl)c3)cc2)no1	-5	4	-14	-14	-55*
CCSc1nnc(NC(=O)NCC(F)(F)F)s1	-13	-14	-1	-2	-83*
Cc1nn2c(ncc3c(=O)[nH]ccc32)c1-c1ccccc1	·	·	·	1	·
Cc1ccc(S(=O)(=O)Nc2ccc(O)c3ccccc23)c(C)c1	?	-13	-16	25	-53*
COc1ccc(-c2nnc(SCC(=O)Nc3ccc(C(C)=O)cc3)nc2-c2ccc(OC)cc2)cc1	3	-11	·	-9	·
COc1ccc2c(c1)CC/C(=C/c1ccccn1)C2=O	3	-9	4	-8	-24
N/C(=N\OC(=O)c1ccccc1)c1ccccn1	-67*	19	?	-3	6
Cc1cc(NC2CCCCC2)n2nc(C)c(-c3ccccc3)c2n1	·	·	·	8	·
COc1ccc(NC(=O)CSc2n[nH]c(N)n2)c([N+](=O)[O-])c1	1	-4	·	-2	-92*
O=C(CN1CCC2(CC1)OCCO2)c1ccc2cc[nH]c2c1	8	-11	·	-8	-20
CCCCN(C)c1c(C)nc2ccc(C(=O)N(C)CCN(C)C)cn12	-1	-13	2	4	-71*
SMILES	PI4K2A inh	D3 ag	PI5P4K alpha inh	LDHA block	DRD3 antagonist
Clc1ccc(-c2cccs2)nn1	4	19	-4	-9	17
O=C(NCc1ccccc1)c1ccc2nc(-c3ccco3)c(-c3ccco3)nc2c1	-66*	1	?	10	0
Cn1c(=O)c2c([nH]c(=S)n2CCCc2ccccc2)n(C)c1=O	-9	6	-94*	0	0
O=C1NC[C@H](Cc2ccc(O)cc2)N(C[C@H]2CCCN2C[C@H](Cc2ccc(O)cc2)N2C[C@H](Cc3ccc(O)cc3)N(CCc3ccccc3)C(=O)C2=O)C1=O	-2	-2	-5	-24	-70*
O=c1[nH]c(=O)n(Cc2ccccc2)c2nccc(-c3ccc(F)cc3)c12	·	·	·	5	·
O=C(O)c1cccc(CS(=O)(=O)c2ccccc2)c1	·	·	·	3	·
CCN(Cc1ccccc1)Cc1cc(OC)cc(OC)c1	0	-51	·	2	-56*
CC(=O)Nc1c([N+](=O)[O-])cc2[nH]c(=O)[nH]c2c1[N+](=O)[O-]	-7	-5	1	10	?
CCc1ccc(S(=O)(=O)Nc2ccc3c(c2)n(C)c(=O)c(=O)n3C)cc1	6	6	·	2	·
COC(=O)c1cccc(NC(=O)Nc2cc(-c3nc4cc(C)ccc4o3)ccc2OC)c1	·	·	·	4	·
Cc1ccc2nc(-c3cccc(SC4CCCCC4)c3)c(NCc3ccccc3)n2c1	1	5	-5	-1	58
Cc1cc(C)cc(-n2nnnc2SCC(=O)N2CCN(CC(=O)N3CCCC3)CC2)c1	·	·	·	14	·
O=C(N/C(=C/c1ccc(Cl)cc1)c1nc2ccccc2[nH]1)c1ccco1	-4	-19	1	-8	6
CN(CC(=O)Nc1ccc(OC(F)(F)F)cc1)C(=O)/C=C/c1cc2c(cc1[N+](=O)[O-])OCO2	3	-30	-2	-8	-95*
O=C(CSc1nnc(Cc2ccccc2)n1Cc1ccccc1)NCc1ccco1	-8	-6	-1	3	-26
Cc1ccc(N=C2NC(=O)/C(=C/C=C/c3ccco3)S2)cc1	?	-9	-78*	5	0
CCCCc1c(-c2ccccc2OC)ncn1Cc1ccc(-c2ccccc2)cc1	-3	-2	-1	2	?
Cc1ccc(/C=C/C(=O)O)cc1S(=O)(=O)Nc1ccc(C(=O)O)cc1	-1	-1	-10	-3	0
COc1cc(-c2nnc(-c3ccncc3)o2)ccc1OCc1ccccc1	2	81*	·	-7	49
O=C(Nc1ncn[nH]1)C1CC(=O)N(c2ccc3c(c2)OCO3)C1 (stereo not given)	·	·	·	0	·
Cc1ccccc1CNC1CCC12CCC(c1ccccc1)CC2 (stereo not given)	-5	·	·	·	·
O=C(NC(=S)NCCc1ccccc1)c1ccc(Cl)cc1	·	·	·	-5	·
O=C1c2ccccc2S(=O)(=O)N1Cc1cc(=O)n2ccsc2n1	2	-5	1	-5	-76*
Cc1ccc(/C=N/NC(=O)Cc2cccc3ccccc23)s1	·	·	·	0	·
CCCCCCc1cc2cc(C(=O)Nc3ccccc3)c(=O)oc2cc1O	-4	51*	4	-8	51
COC(=O)C1CCN(C(=O)COc2ccc(S(=O)(=O)N3CCOCC3)cc2Cl)CC1	1	63*	1	-9	-2

Screening results as filed in PubChem BioAssay.
